Reference: PubChem BioAssay

What follows are compounds tested on Plasmodium falciparum Sir2 (PF13_0152, Sir2A) (assay: Plasmodium falciparum Sir2A binding compounds – biochemical, small-molecule microarray, 635 nm fluorescence, primary screen (AID 1098;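 note: score merges spot fluorescence intensity with its signal-to-noise ratio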)). Conditions: fluorescence 635 nm, higher = more signal.

SMILES	composite z-score
CC(CO)N1C(=O)[C@@H]2C3C(=O)OCCC/C=C\[C@H]3OC23C=CCN(C(C)(C)C)C(=O)[C@@H]13 (stereo not given in full)	0.205
CN1C(=O)C2C=CC(C(O)c3ccccc3)N(N(c3ccccc3)c3ccccc3)C2C1=O (stereo not given)	1.59
C=CCOC(=O)[C@H]1[C@@H]2C(=O)O[C@@H](c3ccccc3)[C@@H](c3ccccc3)N2[C@@H](c2ccc(OCCOC(=O)[C@@H]3C[C@@H]4C(=O)N[C@@H](CCCCNC(C)=O)C(=O)N4[C@@H]3c3ccc(O)cc3)cc2)[C@]12C(=O)Nc1ccccc12	1.65
C[C@H]1C2[C@H](Cc3ccccc3)NC(=O)[C@]23C(=O)N[C@H](Cc2ccccc2)C(=O)N2CCC[C@H]2C(=O)NC/C=C\C/C=C/C3[C@@H]2O[C@]12C (stereo not given in full)	0.901
CC(C)C(O)C1C=CC2C(=O)NC(=O)C2N1Nc1ccc(Cl)cc1Cl (stereo not given)	0.686
COC(=O)C(CC#Cc1ccc2c(c1)[C@]1(C(=O)N2)[C@H](C(=O)Nc2nc3ccccc3s2)[C@H]2C(=O)O[C@H](c3ccccc3)[C@H](c3ccccc3)N2[C@@H]1c1ccc(O)cc1)C(=O)OC	1.18
CC(C)C(O)C1C=CC2C(=O)N(c3ccccc3)C(=O)C2N1Nc1ccc([N+](=O)[O-])cc1 (stereo not given)	0.0242
CC(C)C[C@@H]1NC(=O)[C@@H]2C[C@H](C(=O)NCc3ccc(F)cc3)[C@H](c3cccc(OCCO)c3)N2C1=O	1.52
CCCC[C@H]1OB(O)C[C@H]2C1=C(COC)C[C@H]1C(=O)N(C)C(=O)[C@H]12	0.0079
COCCOC(=O)N1C(=O)[C@@]2(c3cc(C#Cc4ccc(OC)cc4)ccc31)[C@H](c1ccccc1OCCO)N1[C@H](c3ccccc3)[C@H](c3ccccc3)OC(=O)[C@H]1[C@@H]2C(=O)NC[C@H](O)c1ccccc1	1.23
CCOC(=O)C[C@H]1[C@H](OC(=O)c2ccc(C(=O)c3ccccc3)cc2)[C@@H](NC(=O)c2ccccc2)c2cc(OCCCO)ccc2N1C(=O)c1ccc2ccccc2n1	0.295
O=C(c1ccccc1)N1C(=O)[C@@]2(Cc3ccccc31)N=C(c1ccc(OCCCO)cc1)O[C@H]2c1ccccc1	1.64
Cc1ccc(N2C(=O)c3ccccc3[C@@H](C(=O)NC3CC3)[C@@H]2c2ccc(CO)cc2)nc1	1.24
[N-]=[N+]=Nc1ccccc1[C@@H]1OC(c2ccc(OCCCO)cc2)=N[C@]1(CCS(=O)(=O)c1ccccc1)C(N)=O	1.37
COC(=O)C(CC#Cc1ccc2c(c1)[C@]1(C(=O)N2)[C@H](C(=O)Nc2nc3ccccc3s2)[C@H]2C(=O)O[C@H](c3ccccc3)[C@H](c3ccccc3)N2[C@@H]1c1ccccc1OCCO)C(=O)OC	1.61
CCOC(=O)C[C@H]1[C@H](OC(=O)c2ccc(C(=O)c3ccccc3)cc2)[C@@H](NC(=O)CC(C)C)c2cc(OCCCO)ccc2N1C(=O)c1ccc2ccccc2n1	0.366
C=CC[C@]1(C(=O)NCc2ccccc2)N=C(c2ccc(OCCCO)cc2)O[C@H]1c1ccccc1N=[N+]=[N-]	1.33
OCCCC1=CC(c2cccs2)N(Cc2cc3c(cc2Br)OCO3)CC1 (stereo not given)	0.725

SMILES	composite z-score
COc1ccc(C#Cc2ccc3c(c2)[C@]2(C(=O)N3)[C@H](C(=O)Nc3nc4ccccc4s3)[C@H]3C(=O)O[C@H](c4ccccc4)[C@H](c4ccccc4)N3[C@@H]2c2ccc(O)cc2)cc1	1.15
NC(=O)[C@@H]1[C@H]2C(=O)O[C@H](c3ccccc3)[C@H](c3ccccc3)N2[C@H](c2ccc(O)cc2)[C@@]12C(=O)Nc1ccccc12	0.0555
CCCCC(CC)C(O)C1C=CC2C(=O)N(Cc3ccccc3)C(=O)C2N1n1cnnc1 (stereo not given)	-0.503
O=C1O[C@H](c2ccccc2)[C@H](c2ccccc2)N2[C@H]1[C@@H](C(=O)N1CCCCCCC1)[C@]1(C(=O)Nc3ccc(C#CCCO)cc31)[C@H]2c1ccccc1OCCO	2.26
C=CCNC(=O)[C@H]1[C@@H]2C(=O)O[C@@H](c3ccccc3)[C@@H](c3ccccc3)N2[C@@H](c2ccccc2OCCO)[C@]12C(=O)Nc1ccc(C#CCCO)cc12	0.932
COc1ccc(C#Cc2ccc3c(c2)[C@]2(C(=O)N3)[C@H](c3ccccc3OCCO)N3[C@H](c4ccccc4)[C@H](c4ccccc4)OC(=O)[C@H]3[C@@H]2C(=O)Nc2nc3ccccc3s2)cc1	1.64
CN1C(=O)C2C=CC(C(O)C3CC=CCC3)N(N(c3ccccc3)c3ccccc3)C2C1=O (stereo not given)	0.206
O=C1O[C@@H](c2ccccc2)[C@@H](c2ccccc2)N2[C@@H](c3ccccc3OCCO)[C@]3(C(=O)Nc4ccccc43)[C@@H](C(=O)Nc3nc4ccccc4s3)[C@H]12	1.02
O=C1NC(=O)C2C1C=CC(C(O)c1cc(C(F)(F)F)cc(C(F)(F)F)c1)N2Nc1ccccn1 (stereo not given)	1.57
O=C(N1CCCCC1)[C@]1(Cc2ccccc2)N=C(c2ccc(OCCCO)cc2)O[C@@H]1c1ccccc1	1.05
CC(C)c1ccc(NN2C(C(O)c3ccc(B(O)O)cc3)C=CC3C(=O)N(c4ccccc4)C(=O)C32)cc1 (stereo not given)	1.24
NC(=O)NCC#Cc1ccc2c(c1)[C@]1(C(=O)N2)[C@H](c2ccc(O)cc2)N2[C@H](c3ccccc3)[C@H](c3ccccc3)OC(=O)[C@H]2[C@@H]1C(=O)O	-0.0693
Cc1ccccc1C(O)C1C=CC2C(=O)N(c3ccccc3)C(=O)C2N1Nc1ccc(C(C)C)cc1 (stereo not given)	0.623
COc1ccc(CCNC(=O)[C@@H]2c3ccccc3C(=O)N(Cc3ccccc3Cl)[C@H]2c2ccc(CO)cc2)cc1	0.489
O=C(NC1CC1)[C@@H]1c2ccccc2C(=O)N(Cc2ccccc2Cl)[C@H]1c1ccc(CO)cc1	0.814
Cc1nc2cc(Br)ccc2c(=O)o1	-0.319
CCN(CC)c1ccc(N2CC=CC34O[C@@H]5C=CCCOC(=O)C5[C@H]3C(=O)N(CCCCCCO)[C@@H]4C2=O)cc1 (stereo not given in full)	1.93
